# Targets with a hit are over-represented here; the source holds about 7,900 in all. About 0.6% of all pairs of compound and target were hits.
# Compound: CNC(=O)c1ccc(Nc2ncc(C(F)(F)F)c(NCc3nccnc3N(C)S(C)(=O)=O)n2)cc1 [defactinib]
# Test: log2 fold change, soluble protein after heating vs DMSO (PISA); higher = thermal stabilisation; K562 cells, 10 uM, 30 min; active = over 0.2 and 3.5 SD of the protein, either way, in both replicates (recomputed)
# Summary of the method: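 K562 cells at 2×10^6 cells/mL were given 10 μM compound for 30 min. Aliquots then went through 3 min of heating across 48°C-58°C, were pooled, and were extracted in PBS with 0.5% NP-40 at 4°C, and the supernatant after 21,000xg for 90 min was quantified by TMTpro 16plex LC-MS/MS with channel sums equalised. Thermal stability relative to control samples, from duplicates, is given as log2 fold change.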
# Sequence of UniProt O14524 (O14524 whole entry, looked up): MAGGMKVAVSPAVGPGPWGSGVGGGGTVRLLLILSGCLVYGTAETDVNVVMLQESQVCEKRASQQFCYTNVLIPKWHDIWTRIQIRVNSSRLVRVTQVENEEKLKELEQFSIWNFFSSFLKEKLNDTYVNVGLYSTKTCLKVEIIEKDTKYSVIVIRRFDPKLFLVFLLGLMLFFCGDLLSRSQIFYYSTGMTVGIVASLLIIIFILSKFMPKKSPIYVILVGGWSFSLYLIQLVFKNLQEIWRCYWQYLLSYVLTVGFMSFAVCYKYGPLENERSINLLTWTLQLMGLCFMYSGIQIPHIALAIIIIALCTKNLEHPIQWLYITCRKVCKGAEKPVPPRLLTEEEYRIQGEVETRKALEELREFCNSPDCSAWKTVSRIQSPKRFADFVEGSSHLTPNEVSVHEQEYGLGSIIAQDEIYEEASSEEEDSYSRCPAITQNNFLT
# Sequence of UniProt O15460 (O15460 whole entry, looked up): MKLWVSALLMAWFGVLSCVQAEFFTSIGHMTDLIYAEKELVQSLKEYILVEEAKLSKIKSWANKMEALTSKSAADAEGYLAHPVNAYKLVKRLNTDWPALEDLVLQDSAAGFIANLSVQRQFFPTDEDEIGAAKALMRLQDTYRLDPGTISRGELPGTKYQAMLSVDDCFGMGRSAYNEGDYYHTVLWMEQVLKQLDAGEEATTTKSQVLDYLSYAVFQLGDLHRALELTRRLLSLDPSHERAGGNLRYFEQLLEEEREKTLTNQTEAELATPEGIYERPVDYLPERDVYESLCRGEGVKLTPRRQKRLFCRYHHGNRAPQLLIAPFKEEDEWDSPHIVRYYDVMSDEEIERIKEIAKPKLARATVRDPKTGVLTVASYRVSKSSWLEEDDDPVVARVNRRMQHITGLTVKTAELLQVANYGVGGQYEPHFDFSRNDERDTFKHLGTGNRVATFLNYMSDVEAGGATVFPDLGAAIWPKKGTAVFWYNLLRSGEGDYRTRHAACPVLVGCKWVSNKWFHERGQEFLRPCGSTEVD
# Sequence of UniProt Q9UI09 (Q9UI09 whole entry, looked up): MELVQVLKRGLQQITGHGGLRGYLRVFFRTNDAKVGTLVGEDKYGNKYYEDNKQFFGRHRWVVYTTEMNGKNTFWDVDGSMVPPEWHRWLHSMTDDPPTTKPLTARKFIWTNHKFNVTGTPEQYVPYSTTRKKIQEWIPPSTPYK
# Sequence of UniProt P15559 (P15559 whole entry, looked up): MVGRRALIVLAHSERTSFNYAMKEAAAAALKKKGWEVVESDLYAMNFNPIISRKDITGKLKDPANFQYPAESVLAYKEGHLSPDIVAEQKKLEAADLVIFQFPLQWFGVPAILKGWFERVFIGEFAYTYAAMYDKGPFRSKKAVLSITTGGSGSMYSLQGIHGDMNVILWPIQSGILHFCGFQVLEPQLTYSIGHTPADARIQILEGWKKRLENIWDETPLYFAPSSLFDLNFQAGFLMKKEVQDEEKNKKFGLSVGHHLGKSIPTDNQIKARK
# Sequence of UniProt O00567 (O00567 whole entry, looked up): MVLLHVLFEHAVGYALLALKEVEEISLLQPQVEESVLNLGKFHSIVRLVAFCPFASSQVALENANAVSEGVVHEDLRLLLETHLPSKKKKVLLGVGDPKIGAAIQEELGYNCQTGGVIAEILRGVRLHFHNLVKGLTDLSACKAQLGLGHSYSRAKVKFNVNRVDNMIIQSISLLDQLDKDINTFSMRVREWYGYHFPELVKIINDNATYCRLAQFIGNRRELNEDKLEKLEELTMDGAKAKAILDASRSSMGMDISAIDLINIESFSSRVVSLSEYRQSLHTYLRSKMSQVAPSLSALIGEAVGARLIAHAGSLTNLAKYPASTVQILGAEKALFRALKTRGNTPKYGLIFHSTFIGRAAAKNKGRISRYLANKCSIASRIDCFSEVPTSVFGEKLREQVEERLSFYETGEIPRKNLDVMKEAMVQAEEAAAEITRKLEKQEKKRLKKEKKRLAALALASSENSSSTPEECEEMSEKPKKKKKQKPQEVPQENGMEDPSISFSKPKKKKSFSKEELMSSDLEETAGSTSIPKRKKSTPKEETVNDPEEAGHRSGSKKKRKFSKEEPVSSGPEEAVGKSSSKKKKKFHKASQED
# Sequence of UniProt Q96I59 (Q96I59 whole entry, looked up): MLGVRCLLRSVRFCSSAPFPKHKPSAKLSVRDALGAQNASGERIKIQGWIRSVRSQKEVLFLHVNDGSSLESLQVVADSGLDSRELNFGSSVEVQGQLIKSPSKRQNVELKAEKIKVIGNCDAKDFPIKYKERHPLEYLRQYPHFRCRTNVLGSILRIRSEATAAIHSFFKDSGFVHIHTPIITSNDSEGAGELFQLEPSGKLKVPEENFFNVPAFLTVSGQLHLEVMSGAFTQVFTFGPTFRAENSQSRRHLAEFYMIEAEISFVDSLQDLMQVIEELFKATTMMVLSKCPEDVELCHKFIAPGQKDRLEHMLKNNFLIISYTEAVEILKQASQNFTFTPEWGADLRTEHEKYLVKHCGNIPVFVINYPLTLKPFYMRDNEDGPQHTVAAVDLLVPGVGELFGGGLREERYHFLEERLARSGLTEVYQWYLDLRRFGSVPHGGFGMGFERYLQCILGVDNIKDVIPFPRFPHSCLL
# Sequence of UniProt Q9HAN9 (Q9HAN9 whole entry, looked up): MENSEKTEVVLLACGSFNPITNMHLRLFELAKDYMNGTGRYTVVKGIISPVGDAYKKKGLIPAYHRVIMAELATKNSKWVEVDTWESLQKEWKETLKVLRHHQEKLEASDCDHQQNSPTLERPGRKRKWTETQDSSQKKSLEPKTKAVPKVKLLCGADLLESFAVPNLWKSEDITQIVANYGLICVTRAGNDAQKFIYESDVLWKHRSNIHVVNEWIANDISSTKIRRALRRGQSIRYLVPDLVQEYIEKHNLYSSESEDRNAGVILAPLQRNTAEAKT
# Sequence of UniProt Q9NWU1 (Q9NWU1 whole entry, looked up): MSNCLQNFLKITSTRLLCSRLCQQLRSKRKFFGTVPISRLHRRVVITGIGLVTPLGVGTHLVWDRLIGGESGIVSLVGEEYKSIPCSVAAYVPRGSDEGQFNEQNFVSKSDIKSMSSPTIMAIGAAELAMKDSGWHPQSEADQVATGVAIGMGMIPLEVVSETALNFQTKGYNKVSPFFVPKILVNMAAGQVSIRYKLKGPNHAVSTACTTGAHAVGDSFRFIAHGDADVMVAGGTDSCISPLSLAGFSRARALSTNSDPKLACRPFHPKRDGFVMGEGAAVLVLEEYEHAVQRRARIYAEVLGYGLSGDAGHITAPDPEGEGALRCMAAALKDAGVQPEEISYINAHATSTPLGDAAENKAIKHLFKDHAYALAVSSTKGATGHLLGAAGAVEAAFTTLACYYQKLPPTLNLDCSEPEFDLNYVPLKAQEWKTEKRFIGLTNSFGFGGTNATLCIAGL
# Sequence of UniProt Q12769 (Q12769 whole entry, looked up): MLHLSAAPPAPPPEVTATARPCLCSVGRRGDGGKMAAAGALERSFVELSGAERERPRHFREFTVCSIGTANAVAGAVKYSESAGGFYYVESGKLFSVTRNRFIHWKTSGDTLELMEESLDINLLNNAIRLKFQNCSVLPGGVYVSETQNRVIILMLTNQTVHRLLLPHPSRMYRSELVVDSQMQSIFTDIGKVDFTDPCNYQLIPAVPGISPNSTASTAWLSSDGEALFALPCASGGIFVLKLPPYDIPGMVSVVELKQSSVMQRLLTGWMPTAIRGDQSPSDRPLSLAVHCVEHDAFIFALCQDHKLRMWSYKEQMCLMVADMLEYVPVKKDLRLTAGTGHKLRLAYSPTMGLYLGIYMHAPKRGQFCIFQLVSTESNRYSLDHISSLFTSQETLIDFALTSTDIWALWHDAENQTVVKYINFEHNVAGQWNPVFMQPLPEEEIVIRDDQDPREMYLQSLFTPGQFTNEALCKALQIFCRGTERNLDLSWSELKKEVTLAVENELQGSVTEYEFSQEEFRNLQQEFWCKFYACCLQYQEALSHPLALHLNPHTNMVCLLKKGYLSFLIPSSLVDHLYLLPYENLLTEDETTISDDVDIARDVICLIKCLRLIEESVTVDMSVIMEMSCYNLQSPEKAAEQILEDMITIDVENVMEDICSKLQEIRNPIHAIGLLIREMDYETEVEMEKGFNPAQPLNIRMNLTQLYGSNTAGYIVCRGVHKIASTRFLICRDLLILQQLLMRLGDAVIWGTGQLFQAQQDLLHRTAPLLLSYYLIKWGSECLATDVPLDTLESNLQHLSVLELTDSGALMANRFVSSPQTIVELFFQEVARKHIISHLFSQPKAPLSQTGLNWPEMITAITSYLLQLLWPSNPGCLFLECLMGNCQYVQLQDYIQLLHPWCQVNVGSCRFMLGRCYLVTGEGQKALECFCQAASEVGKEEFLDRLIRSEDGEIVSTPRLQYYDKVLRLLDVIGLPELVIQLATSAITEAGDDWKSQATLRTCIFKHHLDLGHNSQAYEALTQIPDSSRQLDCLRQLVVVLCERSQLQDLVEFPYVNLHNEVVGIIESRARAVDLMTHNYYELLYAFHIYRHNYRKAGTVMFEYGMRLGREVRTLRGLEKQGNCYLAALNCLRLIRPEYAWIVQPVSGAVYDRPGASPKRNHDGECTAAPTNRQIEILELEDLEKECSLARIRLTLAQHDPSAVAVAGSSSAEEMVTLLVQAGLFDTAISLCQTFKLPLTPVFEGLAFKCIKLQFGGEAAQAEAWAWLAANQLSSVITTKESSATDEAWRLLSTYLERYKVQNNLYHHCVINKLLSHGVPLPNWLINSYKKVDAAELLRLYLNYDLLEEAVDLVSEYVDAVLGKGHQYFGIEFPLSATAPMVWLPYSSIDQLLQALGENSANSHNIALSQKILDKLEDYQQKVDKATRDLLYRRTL
# Sequence of UniProt P00846 (P00846 whole entry, looked up): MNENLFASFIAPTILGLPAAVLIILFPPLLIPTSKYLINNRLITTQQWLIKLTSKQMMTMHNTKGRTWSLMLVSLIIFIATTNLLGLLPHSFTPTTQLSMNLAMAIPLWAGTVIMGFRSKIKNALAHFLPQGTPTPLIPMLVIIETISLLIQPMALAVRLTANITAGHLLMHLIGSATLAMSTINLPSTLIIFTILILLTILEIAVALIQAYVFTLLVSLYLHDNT
row,Target,log2 fold change
1,NOB1 (UniProt Q9ULX3),-0.009 (inactive)
2,MRPS25 (UniProt P82663),-0.072 (inactive)
3,NACC1 (UniProt Q96RE7),-0.312 (inactive)
4,NEMP1 (UniProt O14524),0.021 (inactive)
5,MTHFD1 (UniProt P11586),-0.046 (inactive)
6,OXSM (UniProt Q9NWU1),-0.059 (inactive)
7,MT-ATP6 (UniProt P00846),-0.095 (inactive)
8,OTUD4 (UniProt Q01804),0.054 (inactive)
9,MRPL50 (UniProt Q8N5N7),0.04 (inactive)
10,NFATC2 (UniProt Q13469),-0.14 (inactive)
11,NUP205 (UniProt Q92621),-0.132 (inactive)
12,MRPS24 (UniProt Q96EL2),0.041 (inactive)
13,MINK1 (UniProt Q8N4C8),-0.069 (inactive)
14,NUP85 (UniProt Q9BW27),-0.097 (inactive)
15,NOP56 (UniProt O00567),0.375 (inactive)
16,P4HA2 (UniProt O15460),0.085 (inactive)
17,NCAPH (UniProt Q15003),-0.119 (inactive)
18,MRPS15 (UniProt P82914),0.035 (inactive)
19,"NA, A0A096LPI6",0 (inactive)
20,NQO1 (UniProt P15559),-0.038 (inactive)

row,Target,log2 fold change
1,NIBAN1 (UniProt Q9BZQ8),-0.111 (inactive)
2,MPHOSPH10 (UniProt O00566),0.11 (inactive)
3,NCAPD2 (UniProt Q15021),-0.052 (inactive)
4,NFATC2IP (UniProt Q8NCF5),-0.122 (inactive)
5,NARS2 (UniProt Q96I59),0.001 (inactive)
6,NMT2 (UniProt O60551),-0.016 (inactive)
7,MTHFS (UniProt P49914),-0.053 (inactive)
8,NUCKS1 (UniProt Q9H1E3),0.048 (inactive)
9,MYH11 isoform 2 (UniProt P35749),-0.039 (inactive)
10,NUP160 (UniProt Q12769),-0.11 (inactive)
11,NDUFA12 (UniProt Q9UI09),-0.037 (inactive)
12,NUDT21 (UniProt O43809),0.045 (inactive)
13,NCOA7 (UniProt Q8NI08),-0.099 (inactive)
14,MON2 isoform 5 (UniProt Q7Z3U7),-0.011 (inactive)
15,NMRAL1 (UniProt Q9HBL8),0.122 (inactive)
16,NMNAT1 (UniProt Q9HAN9),0.237 (inactive)
17,MND1 (UniProt Q9BWT6),-0.021 (inactive)
18,NUDT16 (UniProt Q96DE0),-0.024 (inactive)
19,NGLY1 (UniProt Q96IV0),-0.026 (inactive)
